Results reported in the supplement of paper PMC10849652.
The full data set covers some 7,900 targets. This sample favours those with a hit. About 0.6% of all pairs of compound and target were hits.

Key:
Experiment in all cases: log2 fold change, soluble protein after heating vs DMSO (PISA); higher = thermal stabilisation; K562 cells, 10 uM, 30 min; active = over 0.2 and 3.5 SD of the protein, either way, in both replicates (recomputed)
[1] = compound: CS(=O)(=O)c1ccc(-c2cnc(N)c(C(=O)Nc3ccccc3)n2)cc1
How it was run: (§1)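 Aliquots of K562 cells (2×10^6 cells/mL) treated with 10 μM compound for 30 min were heated for 3 min over 48°C-58°C. After pooling and extraction in PBS with 0.5% NP-40 at 4°C, soluble protein from a 21,000xg, 90 min spin was quantified by TMTpro 16plex LC-MS/MS with channel sums equalised. Thermal stability is expressed against control samples, from duplicates, as a log2 fold change.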

[2] = compound: C[C@@H](Oc1cc(-c2cnn(C3CCNCC3)c2)cnc1N)c1c(Cl)ccc(F)c1Cl [crizotinib]
How it was run: as §1

[3] = compound: C[C@@H]1COCCN1C2=NC(=NC(=C2)C3(CC3)S(=O)(=O)C)C4=C5C=CNC5=CC=C4
How it was run: as §1

[4] = compound: C[C@H](C1=CC=C(C=C1)C(=O)NC2=C3C=CNC3=NC=C2)N
How it was run: as §1

[5] = compound: C[C@H](Nc1ncnc2nc[nH]c12)c1cc2cccc(Cl)c2c(=O)n1-c1ccccc1 [duvelisib]
How it was run: as §1

[6] = compound: Cc1cc(Nc2cc(CN3CCOCC3)c3nc(C)c(Cc4ccc(Cl)cc4F)n3n2)n[nH]1 [gandotinib]
How it was run: as §1

[7] = compound: Cc1cc(Nc2cc(N3CCN(C)CC3)nc(Sc3ccc(NC(=O)C4CC4)cc3)n2)n[nH]1 [tozasertib]
How it was run: as §1

[8] = compound: Cc1cc(SCc2sc(-c3ccc(C(F)(F)F)cc3)nc2C)ccc1OCC(=O)O
How it was run: as §1

[9] = compound: Cc1ccc(-n2nc(C(C)(C)C)cc2NC(=O)Nc2ccc(OCCN3CCOCC3)c3ccccc23)cc1 [doramapimod]
How it was run: as §1

[10] = compound: Cc1ccc(C(=O)N(CCCN)[C@@H](c2nc3cc(Cl)ccc3c(=O)n2Cc2ccccc2)C(C)C)cc1 [ispinesib]
How it was run: as §1

[11] = compound: Cc1ccc(NC(=O)c2ccc(CN3CC[C@H](N(C)C)C3)c(C(F)(F)F)c2)cc1Nc1nccc(-c2cncnc2)n1 [bafetinib]
How it was run: as §1

[12] = compound: Cc1cccc(CC(=O)N2CCc3c2ccc(-c2cn(C)c4ncnc(N)c24)c3F)n1
How it was run: as §1

[13] = compound: Cc1cn(-c2cc(NC(=O)c3ccc(C)c(Nc4nccc(-c5cccnc5)n4)c3)cc(C(F)(F)F)c2)cn1 [nilotinib]
How it was run: as §1

[14] = compound: Cc1nc(Nc2n[nH]c3c2CN(C(=O)N[C@H](CN(C)C)c2ccccc2)C3(C)C)c2sccc2n1
How it was run: as §1

[15] = compound: Cc1nc(Nc2ncc(C(=O)Nc3c(C)cccc3Cl)s2)cc(N2CCN(CCO)CC2)n1 [dasatinib]
How it was run: as §1

[16] = compound: Cc1ncc(-c2ccnc(Nc3ccc(S(C)(=O)=O)cc3)n2)n1C(C)C
How it was run: as §1

[17] = compound: Cn1cc(-c2ccc3c(c2)CCN3C(=O)Cc2cccc(C(F)(F)F)c2)c2c(N)ncnc21
How it was run: as §1

[18] = compound: Cn1cc(-c2ccc3nnc(C(F)(F)c4ccc5ncccc5c4)n3n2)cn1
How it was run: as §1

[19] = compound: Cn1cncc1[C@@](N)(c1ccc(Cl)cc1)c1ccc2c(c1)c(-c1cccc(Cl)c1)cc(=O)n2C [tipifarnib]
How it was run: as §1

[20] = compound: FC(F)(F)c1ccc(/C=C/c2nc(COc3ccc(CCCCn4ccnn4)cc3)co2)cc1 [mubritinib]
How it was run: as §1

Measured: log2 fold change

CHCHD1 (UniProt Q96BP2)
inactive: [1] -0.115 | [3] -0.203 | [4] -0.067 | [5] -0.061 | [6] -0.085 | [7] -0.045 | [8] 0.036 | [9] -0.087 | [10] 0.06 | [11] -0.084 | [12] 0.081 | [13] -0.007 | [14] 0.02 | [15] -0.057 | [16] -0.031 | [17] -0.153 | [18] 0.105 | [19] 0.077 | [20] 0.104
active: [2] -0.54

CDKN2AIP (UniProt Q9NXV6)
Sequence of UniProt Q9NXV6 (Q9NXV6 whole entry, looked up): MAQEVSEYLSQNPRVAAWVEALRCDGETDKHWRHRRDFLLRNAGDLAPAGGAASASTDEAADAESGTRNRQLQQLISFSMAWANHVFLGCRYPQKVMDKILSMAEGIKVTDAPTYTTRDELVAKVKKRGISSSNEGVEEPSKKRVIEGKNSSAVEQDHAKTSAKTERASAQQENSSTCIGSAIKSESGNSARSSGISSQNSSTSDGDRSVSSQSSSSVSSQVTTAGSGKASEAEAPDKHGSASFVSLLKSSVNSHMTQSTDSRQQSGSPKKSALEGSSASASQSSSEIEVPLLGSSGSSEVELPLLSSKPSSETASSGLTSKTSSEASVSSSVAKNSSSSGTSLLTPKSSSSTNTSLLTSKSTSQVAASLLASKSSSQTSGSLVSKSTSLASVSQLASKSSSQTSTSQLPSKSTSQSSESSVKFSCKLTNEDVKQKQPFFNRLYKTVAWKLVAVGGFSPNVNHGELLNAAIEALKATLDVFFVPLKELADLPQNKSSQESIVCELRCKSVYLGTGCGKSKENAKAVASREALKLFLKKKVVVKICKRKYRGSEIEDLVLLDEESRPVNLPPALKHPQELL
inactive: [1] -0.053 | [2] 0.01 | [3] -0.132 | [4] -0.004 | [5] 0.031 | [6] -0.012 | [7] -0.024 | [8] 0.021 | [9] -0.019 | [10] 0.048 | [11] 0.034 | [12] 0.021 | [13] -0.021 | [14] 0.034 | [15] -0.041 | [16] 0.015 | [17] -0.049 | [18] -0.012 | [19] 0.046 | [20] -0.011

CEPT1 (UniProt Q9Y6K0)
Sequence of UniProt Q9Y6K0 (Q9Y6K0 whole entry, looked up): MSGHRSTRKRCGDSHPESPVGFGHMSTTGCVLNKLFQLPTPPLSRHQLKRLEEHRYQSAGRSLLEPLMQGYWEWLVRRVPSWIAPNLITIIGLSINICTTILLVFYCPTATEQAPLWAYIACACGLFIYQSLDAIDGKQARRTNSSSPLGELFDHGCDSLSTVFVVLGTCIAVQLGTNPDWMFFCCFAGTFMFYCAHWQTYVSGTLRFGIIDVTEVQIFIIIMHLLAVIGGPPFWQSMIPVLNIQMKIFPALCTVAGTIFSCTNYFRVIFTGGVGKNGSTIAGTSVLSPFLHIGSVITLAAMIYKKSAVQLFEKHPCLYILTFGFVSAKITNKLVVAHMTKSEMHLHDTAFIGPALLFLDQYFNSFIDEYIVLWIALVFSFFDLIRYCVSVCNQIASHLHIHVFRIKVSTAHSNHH
inactive: [1] 0.055 | [2] -0.226 | [3] 0.146 | [4] 0.042 | [5] -0.022 | [6] -0.268 | [7] -0.019 | [8] 0.047 | [9] 0.021 | [10] -0.214 | [11] -0.048 | [12] 0.032 | [13] -0.052 | [14] 0.156 | [15] -0.008 | [16] 0.044 | [17] 0.031 | [18] -0.014 | [19] -0.055 | [20] -0.012

CKS1B (UniProt P61024)
Sequence of UniProt P61024 (P61024 whole entry, looked up): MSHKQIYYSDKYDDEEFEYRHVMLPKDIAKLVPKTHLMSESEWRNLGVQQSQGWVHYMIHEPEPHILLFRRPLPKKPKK
inactive: [1] -0.013 | [2] 0.063 | [3] 0.06 | [4] -0.051 | [5] 0.022 | [6] 0 | [7] 0.02 | [8] -0.093 | [9] -0.026 | [10] 0.224 | [11] -0.065 | [12] -0.06 | [13] 0.14 | [14] -0.016 | [15] 0 | [16] 0.026 | [17] 0.067 | [18] 0.017 | [19] -0.043 | [20] 0.056

CNTN4 (UniProt Q8IWV2)
Sequence of UniProt Q8IWV2 (Q8IWV2 whole entry, looked up): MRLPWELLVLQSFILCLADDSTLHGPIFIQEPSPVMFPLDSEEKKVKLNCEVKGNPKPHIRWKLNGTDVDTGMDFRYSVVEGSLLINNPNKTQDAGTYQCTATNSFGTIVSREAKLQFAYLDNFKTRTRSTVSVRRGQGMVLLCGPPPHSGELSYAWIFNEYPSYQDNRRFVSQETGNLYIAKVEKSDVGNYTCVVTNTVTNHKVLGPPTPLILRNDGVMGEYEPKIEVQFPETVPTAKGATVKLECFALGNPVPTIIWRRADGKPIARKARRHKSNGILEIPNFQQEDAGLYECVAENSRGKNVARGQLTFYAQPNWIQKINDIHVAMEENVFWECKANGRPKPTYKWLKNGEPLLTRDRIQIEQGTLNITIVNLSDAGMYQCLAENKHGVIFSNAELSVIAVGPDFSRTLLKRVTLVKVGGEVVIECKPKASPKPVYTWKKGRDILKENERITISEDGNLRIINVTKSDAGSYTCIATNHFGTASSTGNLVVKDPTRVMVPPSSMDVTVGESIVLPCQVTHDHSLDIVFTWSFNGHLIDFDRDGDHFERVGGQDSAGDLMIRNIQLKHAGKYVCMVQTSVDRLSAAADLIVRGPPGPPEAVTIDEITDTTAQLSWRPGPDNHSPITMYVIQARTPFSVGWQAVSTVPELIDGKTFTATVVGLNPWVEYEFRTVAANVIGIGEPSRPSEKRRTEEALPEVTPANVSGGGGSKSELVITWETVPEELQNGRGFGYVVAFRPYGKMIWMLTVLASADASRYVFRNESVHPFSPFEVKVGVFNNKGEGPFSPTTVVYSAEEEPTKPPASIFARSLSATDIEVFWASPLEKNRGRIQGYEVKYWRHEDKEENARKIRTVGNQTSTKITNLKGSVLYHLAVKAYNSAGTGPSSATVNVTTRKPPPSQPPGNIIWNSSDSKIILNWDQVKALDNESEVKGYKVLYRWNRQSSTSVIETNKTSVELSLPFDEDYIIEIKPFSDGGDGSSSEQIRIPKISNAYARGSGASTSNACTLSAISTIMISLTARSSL
inactive: [1] -0.03 | [2] 0.064 | [3] 0.148 | [4] -0.099 | [5] 0.102 | [6] 0.144 | [7] -0.051 | [8] -0.087 | [9] -0.095 | [10] -0.046 | [11] -0.109 | [12] 0.008 | [13] 0.06 | [14] 0.01 | [15] 0.003 | [16] -0.13 | [17] 0.131 | [18] 0.032 | [19] -0.097 | [20] 0.224

CPT2 (UniProt P23786)
Sequence of UniProt P23786 (P23786 whole entry, looked up): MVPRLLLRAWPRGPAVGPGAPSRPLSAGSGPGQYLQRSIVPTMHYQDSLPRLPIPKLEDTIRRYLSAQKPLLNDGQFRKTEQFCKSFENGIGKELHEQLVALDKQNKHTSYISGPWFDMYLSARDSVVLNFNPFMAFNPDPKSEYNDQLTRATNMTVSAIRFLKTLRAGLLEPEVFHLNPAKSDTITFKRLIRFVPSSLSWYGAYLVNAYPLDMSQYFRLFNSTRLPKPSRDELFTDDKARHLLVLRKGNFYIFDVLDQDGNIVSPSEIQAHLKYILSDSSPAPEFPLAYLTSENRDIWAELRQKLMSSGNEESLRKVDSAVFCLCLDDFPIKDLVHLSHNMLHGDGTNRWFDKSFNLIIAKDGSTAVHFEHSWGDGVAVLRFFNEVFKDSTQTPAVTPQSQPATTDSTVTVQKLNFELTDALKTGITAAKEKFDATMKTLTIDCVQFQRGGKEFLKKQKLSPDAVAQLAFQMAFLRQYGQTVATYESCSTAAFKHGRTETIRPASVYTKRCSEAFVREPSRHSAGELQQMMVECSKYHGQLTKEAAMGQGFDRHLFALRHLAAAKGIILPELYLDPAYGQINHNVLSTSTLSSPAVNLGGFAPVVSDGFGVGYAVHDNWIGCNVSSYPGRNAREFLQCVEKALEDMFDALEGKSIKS
inactive: [2] -0.42 | [3] 0.06 | [4] -0.01 | [5] 0.069 | [6] 0.119 | [7] -0.049 | [9] -0.019 | [10] -0.306 | [11] -0.115 | [12] 0.008 | [13] 0.096 | [14] -0.003 | [15] 0.217 | [16] 0.047 | [17] 0.268 | [18] 0.265 | [19] -0.076
active: [1] 0.701 | [8] 1.04 | [20] 0.763

CCZ1 (UniProt P86791)
Sequence of UniProt P86791 (P86791 whole entry, looked up): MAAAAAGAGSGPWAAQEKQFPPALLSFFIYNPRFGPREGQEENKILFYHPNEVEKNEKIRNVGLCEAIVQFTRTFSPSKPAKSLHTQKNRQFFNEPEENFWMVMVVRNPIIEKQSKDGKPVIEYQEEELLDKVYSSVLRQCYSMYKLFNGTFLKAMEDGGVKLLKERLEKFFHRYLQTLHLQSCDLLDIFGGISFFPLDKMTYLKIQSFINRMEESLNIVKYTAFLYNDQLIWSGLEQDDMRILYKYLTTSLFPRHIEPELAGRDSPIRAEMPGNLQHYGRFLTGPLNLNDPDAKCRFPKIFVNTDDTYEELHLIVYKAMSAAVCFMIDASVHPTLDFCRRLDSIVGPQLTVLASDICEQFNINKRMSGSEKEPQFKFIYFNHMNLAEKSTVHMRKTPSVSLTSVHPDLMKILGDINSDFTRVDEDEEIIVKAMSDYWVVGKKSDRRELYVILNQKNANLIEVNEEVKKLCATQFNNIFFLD
inactive: [1] 0.022 | [3] 0.009 | [4] 0.005 | [5] -0.053 | [6] -0.081 | [7] -0.039 | [8] 0.006 | [9] -0.036 | [10] -0.162 | [11] -0.127 | [12] 0.007 | [13] 0.024 | [14] -0.022 | [15] -0.057 | [16] -0.098 | [17] 0.021 | [18] 0.025 | [19] 0.043 | [20] 0.038
active: [2] -0.278

CCAR2 isoform 2 (UniProt Q8N163)
Sequence of UniProt Q8N163 (Q8N163 whole entry, looked up): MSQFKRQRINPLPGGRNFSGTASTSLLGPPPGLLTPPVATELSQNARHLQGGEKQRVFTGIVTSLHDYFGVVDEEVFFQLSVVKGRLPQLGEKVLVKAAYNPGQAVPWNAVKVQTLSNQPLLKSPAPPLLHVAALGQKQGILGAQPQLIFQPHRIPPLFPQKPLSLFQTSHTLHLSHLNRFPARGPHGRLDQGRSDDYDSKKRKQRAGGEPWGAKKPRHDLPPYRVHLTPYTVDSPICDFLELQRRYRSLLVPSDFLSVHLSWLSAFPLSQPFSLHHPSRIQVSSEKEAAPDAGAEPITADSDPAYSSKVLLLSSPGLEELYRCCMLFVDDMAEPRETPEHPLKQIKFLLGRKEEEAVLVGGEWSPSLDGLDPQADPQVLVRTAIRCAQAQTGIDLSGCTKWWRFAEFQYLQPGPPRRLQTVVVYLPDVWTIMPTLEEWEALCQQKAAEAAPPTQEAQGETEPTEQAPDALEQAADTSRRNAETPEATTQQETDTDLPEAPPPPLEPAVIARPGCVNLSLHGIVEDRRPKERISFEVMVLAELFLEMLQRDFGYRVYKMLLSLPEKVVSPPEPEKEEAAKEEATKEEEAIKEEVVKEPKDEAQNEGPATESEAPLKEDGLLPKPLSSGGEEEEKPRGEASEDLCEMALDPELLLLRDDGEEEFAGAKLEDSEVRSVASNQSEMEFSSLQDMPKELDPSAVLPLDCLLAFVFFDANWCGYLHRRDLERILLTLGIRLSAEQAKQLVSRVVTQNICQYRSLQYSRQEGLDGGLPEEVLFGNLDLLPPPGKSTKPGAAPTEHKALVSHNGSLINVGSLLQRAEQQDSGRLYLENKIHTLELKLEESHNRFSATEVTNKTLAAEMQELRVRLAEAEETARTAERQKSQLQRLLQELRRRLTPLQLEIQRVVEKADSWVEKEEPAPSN
inactive: [1] -0.037 | [2] 0.024 | [3] 0.046 | [4] 0.011 | [5] -0.001 | [6] -0.093 | [7] 0.103 | [8] 0.169 | [9] -0.009 | [10] -0.063 | [11] 0.007 | [12] 0.01 | [13] -0.053 | [14] -0.023 | [15] -0.176 | [16] -0.157 | [17] -0.009 | [18] 0.042 | [19] 0.011 | [20] 0.031
